# Source: ChEMBL document CHEMBL1961873, “Compounds: GSK PKIS; Assays: Nanosyn kinase panel” (2012)
# Target: SRSF protein kinase 1 (Homo sapiens) (UniProt Q96SB4);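 note: reported values are mean percent inhibition of SRPK1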
# Conditions: at 1 µM
# SRSF protein kinase 1 (Homo sapiens), sequence (Q96SB4 whole entry): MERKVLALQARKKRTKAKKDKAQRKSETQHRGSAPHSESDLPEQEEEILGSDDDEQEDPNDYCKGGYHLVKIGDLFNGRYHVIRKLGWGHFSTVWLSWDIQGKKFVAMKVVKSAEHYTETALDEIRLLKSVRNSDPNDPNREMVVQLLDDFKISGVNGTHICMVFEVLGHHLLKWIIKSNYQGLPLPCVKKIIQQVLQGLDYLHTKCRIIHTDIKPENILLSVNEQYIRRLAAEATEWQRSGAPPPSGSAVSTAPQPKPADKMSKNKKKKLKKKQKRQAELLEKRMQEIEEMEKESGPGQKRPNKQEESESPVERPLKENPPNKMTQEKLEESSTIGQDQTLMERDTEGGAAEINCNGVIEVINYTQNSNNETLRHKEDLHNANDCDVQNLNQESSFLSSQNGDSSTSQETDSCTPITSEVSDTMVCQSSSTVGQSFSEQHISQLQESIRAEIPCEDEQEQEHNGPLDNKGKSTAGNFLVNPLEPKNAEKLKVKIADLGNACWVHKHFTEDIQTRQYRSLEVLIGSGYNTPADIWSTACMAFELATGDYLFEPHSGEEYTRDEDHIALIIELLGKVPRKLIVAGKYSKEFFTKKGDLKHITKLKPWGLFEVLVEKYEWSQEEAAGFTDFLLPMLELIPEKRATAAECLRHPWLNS
row,SMILES,inhibition [%]
1,N#Cc1c(NC(=O)c2ccccc2F)sc2c1CCCC2,-0.64
2,CN(C)CCCn1c(-c2nonc2N)nc2cnccc21,-4.44
3,NS(=O)(=O)c1ccc(-c2cc3ccncc3cc2OCc2ccccc2)cc1,0.04
4,NS(=O)(=O)c1cccc(-c2cc3ccncc3cc2OCc2ccccc2)c1,-2.89
5,N#Cc1cccc(Nc2nccc(-c3cnn4ncccc34)n2)c1,23
6,COc1cccc(-n2nc(C)c3c(N/N=C(\C)c4ccncc4)ncnc32)c1,-2.27
7,Oc1cccc(-c2nc(-c3ccccc3)[nH]c2-c2ccncc2)c1,0.98
8,COc1cccc(-n2ncc3c(N/N=C/c4ccc(C)cc4)ncnc32)c1,-1.68
9,COc1cccc(-n2ncc3c(N/N=C/c4ccc(S(C)(=O)=O)cc4)ncnc32)c1,0.02
10,NC(=O)c1sc(-n2cnc3ccccc32)cc1OCc1ccccc1Br,-2.38
11,Cc1cc(O)cc(C)c1/C=C/c1cncc(C(=O)N(C)C)c1,-1.41
12,COc1cc(/C=N/Nc2ncnc3c2cnn3C(C)C)ccc1O,1.12
13,NS(=O)(=O)c1ccc(N/N=C2\C(=O)Nc3ccc(Cl)cc32)cc1,0.49
14,Cc1cc(Cl)cc2c1NC(=O)C2=NNc1ccc(S(N)(=O)=O)cc1,1.09
15,NC(=O)c1cccc(Nc2nccc(Nc3cccc(F)c3)n2)c1,-1.96
16,COc1cc2ncn(-c3cc(OCc4ccccc4S(C)(=O)=O)c(C#N)s3)c2cc1OC,-1.66
17,CCS(=O)(=O)c1ccc(OC)c(Nc2ncc(-c3cccc(OC)c3)o2)c1,-1.28
18,CS(=O)(=O)Nc1cccc(-c2ccc3c(NC(=O)C4CC4)n[nH]c3c2)c1,-4.93

# Target: Phosphatidylinositol 4,5-bisphosphate 3-kinase catalytic subunit alpha isoform (Homo sapiens) (UniProt P42336);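 note: values are mean inhibition figures from the GSK PKIS kinase panel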
# Sequence (P42336 whole entry, canonical isoform): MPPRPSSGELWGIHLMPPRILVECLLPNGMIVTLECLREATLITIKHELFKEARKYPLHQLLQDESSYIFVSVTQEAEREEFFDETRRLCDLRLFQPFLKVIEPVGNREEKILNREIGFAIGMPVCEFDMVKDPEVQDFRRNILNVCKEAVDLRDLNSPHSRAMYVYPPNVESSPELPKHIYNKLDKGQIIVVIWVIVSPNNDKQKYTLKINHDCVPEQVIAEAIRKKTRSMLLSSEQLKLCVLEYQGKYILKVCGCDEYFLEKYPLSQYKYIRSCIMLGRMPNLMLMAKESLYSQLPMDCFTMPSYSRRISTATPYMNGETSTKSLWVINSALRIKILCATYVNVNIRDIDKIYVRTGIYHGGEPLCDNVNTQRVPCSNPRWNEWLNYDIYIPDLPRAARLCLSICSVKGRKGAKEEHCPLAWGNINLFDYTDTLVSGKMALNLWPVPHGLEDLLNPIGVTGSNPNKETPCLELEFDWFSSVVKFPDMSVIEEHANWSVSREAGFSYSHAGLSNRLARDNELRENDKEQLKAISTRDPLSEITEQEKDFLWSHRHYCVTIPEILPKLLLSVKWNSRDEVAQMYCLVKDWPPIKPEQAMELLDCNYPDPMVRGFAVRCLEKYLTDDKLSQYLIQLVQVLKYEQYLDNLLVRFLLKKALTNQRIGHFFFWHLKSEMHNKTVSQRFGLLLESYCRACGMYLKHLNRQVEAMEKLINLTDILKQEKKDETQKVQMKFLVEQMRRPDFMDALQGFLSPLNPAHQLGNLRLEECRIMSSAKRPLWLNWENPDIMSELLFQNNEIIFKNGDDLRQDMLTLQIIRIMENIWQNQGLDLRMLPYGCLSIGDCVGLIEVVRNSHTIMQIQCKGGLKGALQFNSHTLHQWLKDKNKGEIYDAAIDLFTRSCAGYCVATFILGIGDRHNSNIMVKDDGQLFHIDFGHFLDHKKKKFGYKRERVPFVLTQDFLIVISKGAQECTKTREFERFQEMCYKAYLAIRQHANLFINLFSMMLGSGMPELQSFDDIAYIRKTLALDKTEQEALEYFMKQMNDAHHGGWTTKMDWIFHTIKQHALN
# Conditions: at 0.1 µM
row,SMILES,inhibition [%]
1,ON=C1CCc2cc(-c3nc(C4CCNCC4)[nH]c3-c3ccncc3)ccc21,-1.04
2,O=C1Nc2ccc(-c3cccnc3)cc2C1=Cc1cc(Br)c(O)c(Br)c1,11.3
3,CCOc1nccc2c1nc(-c1nonc1N)n2CC,2.9
4,c1ccc(Cc2nc3ccc(Nc4ncnc5ccccc45)cc3[nH]2)cc1,3.03
5,O=C(Nc1ccc(Oc2ccc3[nH]c(NC(=O)c4ccco4)nc3c2)cc1)Nc1cc(C(F)(F)F)ccc1F,-0.31
6,FC(F)(F)c1ccc(-c2nn3ncccc3c2-c2ccnc(Nc3ccc4c(c3)OCCO4)n2)cc1,0.21
7,COc1cc2ncnc(Nc3ccc(C)c(O)c3)c2cc1OC,4.07
8,c1ccc(Nc2ncc(-c3ccccc3)o2)cc1,5.87
9,Cc1ccc(NC(=O)CC2CC2)cc1-c1ccc(C(=O)NCC2CC2)cc1,2.05
10,OCc1ccc(-c2nc(-c3ccccn3)c(-c3ccc4c(c3)OCO4)[nH]2)cc1,3.36
11,Cc1ccc(Nc2ccnc(Nc3cccc(C(N)=O)c3)n2)cc1O,1.78
12,CN(c1ccc(NC(=O)Nc2ccc(OC(F)(F)F)cc2)cc1)c1ccnc(Nc2cccc(S(N)(=O)=O)c2)n1,2.98
13,CN(C)C(=O)O[C@@H]1CN[C@@H](C#Cc2cc3ncnc(Nc4ccc(OCc5cccc(F)c5)c(Cl)c4)c3s2)C1,0.17
14,NS(=O)(=O)c1ccc(Nc2cc(-c3cccc(O)c3)n[nH]2)cc1,4.26
15,Cc1ccc2c(-c3ccnc(Nc4cccc(C(F)(F)F)c4)n3)c(-c3ccccc3)nn2n1,3.95
16,COC(=O)Nc1nc2cc(Oc3ccc(NC(=O)Nc4cccc(Br)c4)cc3)ccc2[nH]1,0.99
17,N#Cc1c(NC(=O)c2ccccc2F)sc2c1CCCC2,-2.15

row,SMILES,inhibition [%]
1,CN(C)CCCn1c(-c2nonc2N)nc2cnccc21,2.84
2,NS(=O)(=O)c1ccc(-c2cc3ccncc3cc2OCc2ccccc2)cc1,3.71
3,NS(=O)(=O)c1cccc(-c2cc3ccncc3cc2OCc2ccccc2)c1,4.56
4,N#Cc1cccc(Nc2nccc(-c3cnn4ncccc34)n2)c1,6.65
5,COc1cccc(-n2nc(C)c3c(N/N=C(\C)c4ccncc4)ncnc32)c1,-0.84
6,Oc1cccc(-c2nc(-c3ccccc3)[nH]c2-c2ccncc2)c1,2.99
7,COc1cccc(-n2ncc3c(N/N=C/c4ccc(C)cc4)ncnc32)c1,5.44
8,COc1cccc(-n2ncc3c(N/N=C/c4ccc(S(C)(=O)=O)cc4)ncnc32)c1,1.3
9,NC(=O)c1sc(-n2cnc3ccccc32)cc1OCc1ccccc1Br,4.02
10,Cc1cc(O)cc(C)c1/C=C/c1cncc(C(=O)N(C)C)c1,1.77
11,COc1cc(/C=N/Nc2ncnc3c2cnn3C(C)C)ccc1O,19
12,NS(=O)(=O)c1ccc(N/N=C2\C(=O)Nc3ccc(Cl)cc32)cc1,2.11
13,Cc1cc(Cl)cc2c1NC(=O)C2=NNc1ccc(S(N)(=O)=O)cc1,0.48
14,NC(=O)c1cccc(Nc2nccc(Nc3cccc(F)c3)n2)c1,-0.28
15,COc1cc2ncn(-c3cc(OCc4ccccc4S(C)(=O)=O)c(C#N)s3)c2cc1OC,3.16
16,CCS(=O)(=O)c1ccc(OC)c(Nc2ncc(-c3cccc(OC)c3)o2)c1,1.81
17,CS(=O)(=O)Nc1cccc(-c2ccc3c(NC(=O)C4CC4)n[nH]c3c2)c1,-0.25
